According to PubChem BioAssay (NCI):
Compounds without any hit were thinned out: in the full panel of roughly 79,000, 15% have a hit. A number with no mark means an inactive call. The source made the active and inactive calls. No stated cut-off is given here; in the data, active means growth inhibition above about 70%; inactive means the rest.

Assays:
[1] = NCI Yeast Anticancer Drug Screen. Data for the rad50 strain (AID 155);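 further: 0% = growth of vehicle-only cultures of the same strain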; details: S. cerevisiae rad50 strain growth inhibition, stronger effect = higher value
Method in brief: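 A DNA repair-deficient yeast mutant serves as the test organism; compound-induced growth inhibition is calculated against vehicle-treated cells.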

[2] = NCI Yeast Anticancer Drug Screen. Data for the mec2-1 strain (AID 157); details: S. cerevisiae mec2-1 strain, stronger effect = higher value
Method in brief: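 Test agents were screened against the mec2-1 yeast strain, with defined DNA repair or cell cycle alteration. Growth was scored as inhibition against vehicle-only controls.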

[3] = NCI Yeast Anticancer Drug Screen. Data for the sgs1 mgt1 strain (AID 161);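 further: 0% = growth of cultures given vehicle only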; details: S. cerevisiae sgs1 mgt1 strain, stronger effect = higher value
Method in brief: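 Test agents were incubated with a DNA-repair-mutant yeast strain. Growth was then read and compared against vehicle-treated controls.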

[4] = NCI Yeast Anticancer Drug Screen. Data for the cln2 rad14 strain (AID 165);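 further: 0% = growth equal to vehicle treated cultures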; details: S. cerevisiae cln2 rad14 strain, stronger effect = higher value
Method in brief: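 Growth of compound-exposed yeast (cln2 rad14 genotype) measured and expressed as inhibition relative to vehicle.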

[5] = NCI Yeast Anticancer Drug Screen. Data for the bub3 strain (AID 167); details: S. cerevisiae bub3 mutant strain, stronger effect = higher value
Method in brief: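 Inhibition values come from growth of compound-treated mutant yeast normalised to vehicle-treated controls.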

[6] = NCI Yeast Anticancer Drug Screen. Data for the mlh1 rad18 strain (AID 175); details: S. cerevisiae mlh1 rad18 strain growth inhibition, stronger effect = higher value
Method in brief: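 In this whole-cell yeast screen, a strain with altered DNA damage repair is challenged with compound, and its growth is measured against matched vehicle-treated controls.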

[7] = at 5.0 µM (retest, dose inferred, filed as 0.5)
[8] = at 50.0 µM (retest, dose inferred, filed as 5.0)

Row | Structure (SMILES) | growth inhibition [1, 7] | growth inhibition [1, 8] | growth inhibition ([1]; at 50.0 µM) | growth inhibition [2, 7] | growth inhibition [2, 8] | growth inhibition ([2]; at 50.0 µM) | growth inhibition [3, 7] | growth inhibition [3, 8] | growth inhibition ([3]; at 50.0 µM) | growth inhibition [4, 7] | growth inhibition [4, 8] | growth inhibition ([4]; at 50.0 µM) | growth inhibition [5, 7] | growth inhibition [5, 8] | growth inhibition ([5]; at 50.0 µM) | growth inhibition [6, 7] | growth inhibition [6, 8] | growth inhibition ([6]; at 50.0 µM)
1 | Nc1ncnc2c1c(-c1ccccc1)cn2-c1ccc(Cl)cc1 | 5% | 26% | 22.2% | 2% | 10% | 15.5% | 16% | 61% | 71.8% (active) | 0% | 17% | 42.8% | 8% | 5% | -17.4% | 5% | 23% | 14.8%
2 | O=[N+]([O-])c1ccc(Cc2nc3ccccc3s2)cc1 | 32% | 82% (active) | 36.8% | 27% | 95% (active) | 14.2% | 47% | 96% (active) | 6.3% | 32% | 53% | 22.4% | 41% | 97% (active) | 65.4% | 52% | 93% (active) | 30.9%
3 | Cc1occc1C(=S)Nc1ccc(Cl)c(C(=O)OCC(C)C)c1 | 28% | 59% | 61.3% | 19% | 45% | 55.1% | 34% | 71% (active) | 58.8% | 25% | 71% (active) | 57.6% | 30% | 78% (active) | 57.1% | 33% | 73% (active) | 41.3%
4 | COc1ccccc1/C=C1\S/C(=N/Nc2nc(C)c(C(C)=O)s2)NC1=O | 20% | 29% | -14.6% | 15% | 32% | -3.1% | 20% | 39% | -0.75% | 20% | 34% | 5.4% | 17% | 43% | -18% | 15% | 36% | -7.7%
5 | O=C(NC(=S)Nc1ncc([N+](=O)[O-])s1)c1ccccc1C(=O)NC(=S)Nc1ncc([N+](=O)[O-])s1 | -5% | 78% (active) | 69.5% | 9% | 67% | 29.6% | 19% | 47% | 80.5% (active) | -6% | 40% | 19.4% | -6% | 96% (active) | 75.8% (active) | 4% | 87% (active) | 79.7% (active)
6 | OC(CCl)COc1c(Cl)c(Cl)c(Cl)c(Cl)c1Cl (configuration not stated) | -3% | 7% | -1% | -1% | 10% | 4.55% | -4% | 3% | 93% (active) | 2% | 9% | -32.7% | 0% | 16% | 11.4% | -3% | 5% | 13.6%
7 | CN(C)c1c([N+](=O)[O-])cc(N2C(=O)C=CC2=O)cc1[N+](=O)[O-] | 81% (active) | 91% (active) | 91.8% (active) | 88% (active) | 98% (active) | 93.2% (active) | 23% | 100% (active) | 93.8% (active) | 50% | 99% (active) | 90.8% (active) | 47% | 96% (active) | 92.3% (active) | 80% (active) | 96% (active) | 90.7% (active)
8 | O=S(=O)(Nc1ccnn1-c1ccccc1)c1ccc(N=Cc2c3ccccc3nc3cc(Cl)ccc23)cc1 | 22% | 29% | 96.8% (active) | 12% | 12% | 96.7% (active) | 10% | 7% | 96.4% (active) | -1% | -1% | 68.7% | 17% | 17% | 67.9% | 10% | 19% | 97.5% (active)
9 | NNc1c(Cl)c(F)c(Cl)c(F)c1Cl | 13% | 17% | 21.6% | 5% | 17% | 36.5% | 4% | 26% | 47.5% | 13% | 24% | 34.2% | 3% | 24% | 54.7% | 17% | 24% | 66.7%
10 | CN(C)N=Nc1ccc(Cl)c2ncccc12 | 3% | -2% | 0.2% | -2% | -2% | 2.1% | 0% | 2% | -2.45% | -2% | -5% | 64.2% | -2% | 1% | -4.15% | -2% | 7% | 6.75%
11 | CCC1(c2ccc(N3C(=O)c4ccccc4C3=O)cc2)CCC(=O)NC1=O (configuration not stated) | 1% | -3% | -5.4% | -36% | -24% | -13.2% | -20% | 5% | 86.3% (active) | -17% | 3% | 9.4% | -17% | -19% | -8.6% | -27% | -25% | 5.4%
12 | COC1C=COC2(C)Oc3c(C)c(O)c4c(O)c(c(C5SCCS5)c(O)c4c3C2=O)NC(=O)C(C)=C/C=C\C(C)C2OC(C)(C)OC(C2C)C(C)C(OC(C)=O)C1C (configuration not stated) | 5% | 83% (active) | 86.7% (active) | 8% | 93% (active) | 93.6% (active) | -2% | 36% | 90.8% (active) | 20% | 93% (active) | 90.3% (active) | 5% | 95% (active) | 83.8% (active) | 9% | 92% (active) | 87.8% (active)
13 | CC(=O)Oc1cc2c(cc1OC(C)=O)OCC(c1ccc(C)cc1)C2 (configuration not stated) | 8% | 65% | 53.1% | 8% | 49% | 57.9% | 4% | 61% | 32.1% | 2% | 72% (active) | 64% | 8% | 87% (active) | 73.7% (active) | 0% | 64% | 75.8% (active)
14 | CCCCCCCCCCCCCCCCNC(=S)N/C=C(/C#N)C(=O)OC | 78% (active) | 99% (active) | 99% (active) | 89% (active) | 99% (active) | 99.2% (active) | 39% | 99% (active) | 99.2% (active) | 67% | 98% (active) | 98.8% (active) | 99% (active) | 99% (active) | 99.4% (active) | 57% | 99% (active) | 99.2% (active)
15 | Cc1ccc(S(=O)(=O)N2CCN3C(=O)c4ccccc4C32c2ccc(F)cc2)cc1 (configuration not stated) | 20% | 95% (active) | 31.8% | 17% | 96% (active) | 26.3% | 88% (active) | 99% (active) | 63.2% | 28% | 98% (active) | 22.9% | 37% | 98% (active) | 50.7% | 30% | 96% (active) | 29.2%
16 | C/C=C(\C)C(=O)O[C@@H]1CC(C)(C)CC2C3=CCC4[C@]56CC[C@](O)(OC5)C(C)(C)C6CC[C@@]4(C)C3(C)CC[C@]21C(=O)O (some centres not stated) | 53% | 90% (active) | 86.5% (active) | 67% | 88% (active) | 84.7% (active) | 55% | 93% (active) | 87.2% (active) | 73% (active) | 94% (active) | 78.8% (active) | 70% (active) | 96% (active) | 81.8% (active) | 69% | 94% (active) | 81.2% (active)
17 | O=c1ccccc(Br)c1O | 12% | 97% (active) | 98.7% (active) | 10% | 93% (active) | 97.8% (active) | 6% | 97% (active) | 99.6% (active) | 19% | 87% (active) | 93.1% (active) | 8% | 98% (active) | 97.6% (active) | 9% | 97% (active) | 98.9% (active)
18 | CCN(CC)CCCNc1c(O)cc(C)c2sc3ccccc3c(=O)c12 | 17% | 98% (active) | 98.7% (active) | 6% | 99% (active) | 99.2% (active) | 4% | 99% (active) | 99% (active) | 12% | 96% (active) | 98.3% (active) | 14% | 95% (active) | 98.4% (active) | 6% | 98% (active) | 98.8% (active)
19 | O=C(Nc1ccc(F)c([N+](=O)[O-])c1)NC(Cc1ccccc1)c1ccccc1 (configuration not stated) | -11% | 86% (active) | 91.6% (active) | -2% | 93% (active) | 94.2% (active) | 12% | 92% (active) | 94.2% (active) | 2% | 92% (active) | 88.9% (active) | -4% | 92% (active) | 81.8% (active) | 26% | 91% (active) | 93.1% (active)
